From publication PMC7862700, “An all-to-all approach to the identification of sequence-specific readers for epigenetic DNA modifications on cytosine”

Experiments:
Assay in all cases: DAPPL (digital affinity profiling via proximity ligation, sequencing); 10 mM Tris-HCl pH 7.5, 50 mM NaCl, 1 mM DTT, 4% glycerol, room temperature, 30 min; GST-TFs on glutathione beads, 16-mer random dsDNA library, 0.1% formaldehyde crosslink after washing; high values mean tight binding
FLI1 = biological target: T1, FLI1 (Homo sapiens, UniProt Q01543 1-452); conditions: protein: recombinant; tags: N-terminal GST; dsDNA, one strand shown
T1 sequence: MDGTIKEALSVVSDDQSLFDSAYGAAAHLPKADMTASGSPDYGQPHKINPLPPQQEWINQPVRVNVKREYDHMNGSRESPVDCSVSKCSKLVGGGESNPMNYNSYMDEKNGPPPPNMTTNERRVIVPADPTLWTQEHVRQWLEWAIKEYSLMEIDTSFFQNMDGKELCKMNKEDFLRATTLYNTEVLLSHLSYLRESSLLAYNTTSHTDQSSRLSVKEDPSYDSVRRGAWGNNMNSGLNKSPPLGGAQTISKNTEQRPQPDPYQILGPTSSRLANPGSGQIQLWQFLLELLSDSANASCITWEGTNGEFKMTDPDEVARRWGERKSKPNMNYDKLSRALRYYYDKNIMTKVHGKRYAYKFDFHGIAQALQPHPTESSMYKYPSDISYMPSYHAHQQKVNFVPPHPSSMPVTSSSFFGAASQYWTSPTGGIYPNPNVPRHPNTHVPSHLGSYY
Summary of the method: (§1)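 Human transcription factors were made in yeast as GST fusions, captured on glutathione beads and barcoded with DNA. With a tag-only sample included, the pool was incubated with 200 nmole of a random double-stranded 16-mer DNA library in Tris/NaCl/DTT/glycerol buffer at room temperature for 30 min, then crosslinked with 0.1% formaldehyde after washing, ligated by proximity, amplified and sequenced. For binding signal, each hexamer's read frequency for a factor is divided by its frequency for the tag-only sample.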

ELK1 = biological target: T2, ELK1 (Homo sapiens, UniProt P19419 1-428); conditions: protein: recombinant; tags: N-terminal GST; dsDNA, one strand shown
T2 sequence: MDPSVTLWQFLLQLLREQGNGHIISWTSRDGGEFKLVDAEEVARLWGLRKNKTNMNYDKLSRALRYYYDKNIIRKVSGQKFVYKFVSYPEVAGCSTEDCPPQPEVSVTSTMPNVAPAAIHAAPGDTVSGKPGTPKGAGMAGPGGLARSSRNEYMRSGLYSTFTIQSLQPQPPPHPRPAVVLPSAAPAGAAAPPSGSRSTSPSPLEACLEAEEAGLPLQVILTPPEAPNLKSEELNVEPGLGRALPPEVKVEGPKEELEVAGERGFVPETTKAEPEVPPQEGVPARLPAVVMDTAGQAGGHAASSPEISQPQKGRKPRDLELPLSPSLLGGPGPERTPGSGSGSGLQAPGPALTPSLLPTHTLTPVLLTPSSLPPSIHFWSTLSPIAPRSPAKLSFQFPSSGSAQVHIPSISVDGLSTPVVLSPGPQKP
Summary of the method: as §1

GABPA = biological target: T3, GABPA (Homo sapiens, UniProt Q06546 1-454); conditions: protein: recombinant; tags: N-terminal GST; dsDNA, one strand shown
T3 sequence: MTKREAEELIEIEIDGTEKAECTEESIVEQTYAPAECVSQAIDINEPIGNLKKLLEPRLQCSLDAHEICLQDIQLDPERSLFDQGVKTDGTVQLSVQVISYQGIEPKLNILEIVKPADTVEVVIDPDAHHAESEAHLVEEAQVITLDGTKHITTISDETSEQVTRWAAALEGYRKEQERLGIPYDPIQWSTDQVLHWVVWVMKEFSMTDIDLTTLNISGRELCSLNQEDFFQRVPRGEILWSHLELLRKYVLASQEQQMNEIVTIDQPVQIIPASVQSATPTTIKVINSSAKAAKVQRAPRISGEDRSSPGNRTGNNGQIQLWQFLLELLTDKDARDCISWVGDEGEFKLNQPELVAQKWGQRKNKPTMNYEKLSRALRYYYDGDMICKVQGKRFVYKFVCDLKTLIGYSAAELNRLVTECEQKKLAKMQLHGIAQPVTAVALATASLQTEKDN
Summary of the method: as §1

ERG = biological target: T4, ERG (Homo sapiens, UniProt P11308 1-479); conditions: protein: recombinant; tags: N-terminal GST; dsDNA, one strand shown
T4 sequence: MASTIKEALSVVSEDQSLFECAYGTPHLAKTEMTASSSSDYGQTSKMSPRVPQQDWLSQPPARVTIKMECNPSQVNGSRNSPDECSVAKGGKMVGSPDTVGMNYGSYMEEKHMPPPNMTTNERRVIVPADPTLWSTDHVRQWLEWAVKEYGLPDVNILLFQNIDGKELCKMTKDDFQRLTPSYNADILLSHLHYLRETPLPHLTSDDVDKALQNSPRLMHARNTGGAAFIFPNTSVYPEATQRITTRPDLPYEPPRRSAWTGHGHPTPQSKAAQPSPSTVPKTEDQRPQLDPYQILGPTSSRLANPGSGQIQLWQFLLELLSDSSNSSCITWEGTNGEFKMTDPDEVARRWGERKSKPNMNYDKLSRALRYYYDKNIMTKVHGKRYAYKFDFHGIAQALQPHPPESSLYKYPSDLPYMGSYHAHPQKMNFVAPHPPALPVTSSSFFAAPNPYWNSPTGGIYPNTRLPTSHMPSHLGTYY
Summary of the method: as §1

ELF1 = ELF1 (Homo sapiens, UniProt P32519 1-619); conditions: protein: recombinant; tags: N-terminal GST; dsDNA, one strand shown
Summary of the method: as §1

EHF = biological target: T5, EHF (Homo sapiens, UniProt Q9NZC4 1-300); conditions: protein: recombinant; tags: N-terminal GST; dsDNA, one strand shown
T5 sequence: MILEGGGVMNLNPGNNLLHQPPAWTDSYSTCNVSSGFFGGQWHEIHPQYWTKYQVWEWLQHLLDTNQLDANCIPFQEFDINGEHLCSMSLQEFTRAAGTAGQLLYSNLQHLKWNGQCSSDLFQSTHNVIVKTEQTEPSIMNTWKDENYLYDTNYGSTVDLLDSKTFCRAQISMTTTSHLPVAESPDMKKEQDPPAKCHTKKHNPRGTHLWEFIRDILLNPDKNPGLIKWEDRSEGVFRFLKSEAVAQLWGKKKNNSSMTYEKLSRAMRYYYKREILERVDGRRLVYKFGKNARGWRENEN
Summary of the method: as §1

SPI1 = SPI1 (Homo sapiens, UniProt P17947 1-270); conditions: protein: recombinant; tags: N-terminal GST; dsDNA, one strand shown
Summary of the method: as §1

SPIB = SPIB (Homo sapiens, UniProt Q01892 1-262); conditions: protein: recombinant; tags: N-terminal GST; dsDNA, one strand shown
Summary of the method: as §1

ELK3 = biological target: T6, ELK3 (Homo sapiens, UniProt P41970 1-407); conditions: protein: recombinant; tags: N-terminal GST; dsDNA, one strand shown
T6 sequence: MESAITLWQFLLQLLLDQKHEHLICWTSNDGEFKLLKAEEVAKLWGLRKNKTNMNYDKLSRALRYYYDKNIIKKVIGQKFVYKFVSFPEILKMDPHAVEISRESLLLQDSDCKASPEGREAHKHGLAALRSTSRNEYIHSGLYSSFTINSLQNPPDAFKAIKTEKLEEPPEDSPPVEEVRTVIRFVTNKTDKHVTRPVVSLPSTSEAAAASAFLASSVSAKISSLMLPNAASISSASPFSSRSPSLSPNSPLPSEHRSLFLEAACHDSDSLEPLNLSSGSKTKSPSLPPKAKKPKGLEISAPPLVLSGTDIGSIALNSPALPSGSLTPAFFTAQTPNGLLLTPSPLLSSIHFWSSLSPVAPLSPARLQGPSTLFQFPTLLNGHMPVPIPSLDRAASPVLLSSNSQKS
Summary of the method: as §1

FEV = biological target: T7, FEV (Homo sapiens, UniProt Q99581 1-238); conditions: protein: recombinant; tags: N-terminal GST; dsDNA, one strand shown
T7 sequence: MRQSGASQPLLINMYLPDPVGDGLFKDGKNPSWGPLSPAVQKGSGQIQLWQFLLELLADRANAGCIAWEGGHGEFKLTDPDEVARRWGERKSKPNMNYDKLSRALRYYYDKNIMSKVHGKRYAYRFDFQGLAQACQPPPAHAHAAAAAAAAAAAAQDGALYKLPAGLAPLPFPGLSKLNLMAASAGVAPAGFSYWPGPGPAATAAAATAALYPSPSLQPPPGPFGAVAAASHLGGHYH
Summary of the method: as §1

ETV5 = ETV5 (Homo sapiens, UniProt P41161 1-510); conditions: protein: recombinant; tags: N-terminal GST; dsDNA, one strand shown
Summary of the method: as §1

HSF1 = HSF1 (Homo sapiens, UniProt Q00613 1-529); conditions: protein: recombinant; tags: N-terminal GST; chain copies: 3; dsDNA, one strand shown
Summary of the method: as §1

SPIC = biological target: T8, SPIC (Homo sapiens, UniProt Q8N5J4 1-248); conditions: protein: recombinant; tags: N-terminal GST; dsDNA, one strand shown
T8 sequence: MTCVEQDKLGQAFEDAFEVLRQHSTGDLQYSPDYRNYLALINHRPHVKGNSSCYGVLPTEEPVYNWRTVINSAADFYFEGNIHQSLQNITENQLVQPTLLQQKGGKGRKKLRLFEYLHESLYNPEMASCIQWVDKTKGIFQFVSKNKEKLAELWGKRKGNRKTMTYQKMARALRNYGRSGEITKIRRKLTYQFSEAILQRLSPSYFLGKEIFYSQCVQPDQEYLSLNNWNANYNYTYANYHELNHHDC
Summary of the method: as §1

ELF4 = ELF4 (Homo sapiens, UniProt Q99607 1-663); conditions: protein: recombinant; tags: N-terminal GST; dsDNA, one strand shown
Summary of the method: as §1

ELK4 = biological target: T9, ELK4 (Homo sapiens, UniProt P28324-2 1-405); conditions: protein: recombinant; tags: N-terminal GST; dsDNA, one strand shown
T9 sequence: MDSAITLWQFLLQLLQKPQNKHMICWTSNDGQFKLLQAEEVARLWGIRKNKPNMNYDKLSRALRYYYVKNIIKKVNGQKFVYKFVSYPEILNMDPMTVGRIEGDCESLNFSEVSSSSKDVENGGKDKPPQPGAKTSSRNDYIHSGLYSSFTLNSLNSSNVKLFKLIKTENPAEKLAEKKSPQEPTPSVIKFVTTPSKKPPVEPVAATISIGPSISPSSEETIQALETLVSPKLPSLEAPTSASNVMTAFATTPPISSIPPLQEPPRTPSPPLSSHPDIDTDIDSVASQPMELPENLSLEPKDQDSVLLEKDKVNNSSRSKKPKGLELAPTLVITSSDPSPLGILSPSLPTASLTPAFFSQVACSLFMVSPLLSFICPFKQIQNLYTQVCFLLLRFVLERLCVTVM
Summary of the method: as §1

ETV2 = biological target: T10, ETV2 (Homo sapiens, UniProt O00321 1-342); conditions: protein: recombinant; tags: N-terminal GST; dsDNA, one strand shown
T10 sequence: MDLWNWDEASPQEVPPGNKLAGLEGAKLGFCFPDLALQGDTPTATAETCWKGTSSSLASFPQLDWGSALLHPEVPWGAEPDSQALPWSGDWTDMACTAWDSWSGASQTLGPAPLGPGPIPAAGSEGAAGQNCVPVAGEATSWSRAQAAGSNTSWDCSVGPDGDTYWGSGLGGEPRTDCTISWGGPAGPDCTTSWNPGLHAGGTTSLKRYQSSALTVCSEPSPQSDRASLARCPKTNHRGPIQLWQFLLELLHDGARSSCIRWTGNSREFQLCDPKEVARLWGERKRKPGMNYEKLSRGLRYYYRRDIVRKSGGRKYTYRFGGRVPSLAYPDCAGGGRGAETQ
Summary of the method: as §1

ELF3 = biological target: T11, ELF3 (Homo sapiens, UniProt P78545 1-371); conditions: protein: recombinant; tags: N-terminal GST; dsDNA, one strand shown
T11 sequence: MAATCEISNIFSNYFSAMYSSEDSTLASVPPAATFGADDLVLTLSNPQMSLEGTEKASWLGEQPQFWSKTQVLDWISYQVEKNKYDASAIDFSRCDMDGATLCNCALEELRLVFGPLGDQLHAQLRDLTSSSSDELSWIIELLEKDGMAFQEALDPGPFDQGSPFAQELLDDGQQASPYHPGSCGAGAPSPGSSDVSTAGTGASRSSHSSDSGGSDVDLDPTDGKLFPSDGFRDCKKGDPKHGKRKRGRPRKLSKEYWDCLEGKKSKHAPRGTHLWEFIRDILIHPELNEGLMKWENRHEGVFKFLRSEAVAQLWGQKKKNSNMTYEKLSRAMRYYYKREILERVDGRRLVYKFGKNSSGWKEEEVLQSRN
Summary of the method: as §1

CRX = CRX (Homo sapiens, UniProt O43186 1-299); conditions: protein: recombinant; tags: N-terminal GST; dsDNA, one strand shown
Summary of the method: as §1

ETV1 = ETV1 (Homo sapiens, UniProt P50549 1-477); conditions: protein: recombinant; tags: N-terminal GST; dsDNA, one strand shown
Summary of the method: as §1

Sequence of CRX (O43186 whole entry): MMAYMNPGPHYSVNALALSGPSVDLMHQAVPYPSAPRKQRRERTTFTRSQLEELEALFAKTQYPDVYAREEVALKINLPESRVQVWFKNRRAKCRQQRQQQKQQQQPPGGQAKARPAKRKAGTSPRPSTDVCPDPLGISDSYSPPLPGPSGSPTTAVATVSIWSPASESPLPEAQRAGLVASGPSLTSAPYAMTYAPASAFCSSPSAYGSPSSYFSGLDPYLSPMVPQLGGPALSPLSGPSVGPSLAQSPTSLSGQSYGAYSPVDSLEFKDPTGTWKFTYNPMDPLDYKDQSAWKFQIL
Sequence of HSF1 (Q00613 whole entry): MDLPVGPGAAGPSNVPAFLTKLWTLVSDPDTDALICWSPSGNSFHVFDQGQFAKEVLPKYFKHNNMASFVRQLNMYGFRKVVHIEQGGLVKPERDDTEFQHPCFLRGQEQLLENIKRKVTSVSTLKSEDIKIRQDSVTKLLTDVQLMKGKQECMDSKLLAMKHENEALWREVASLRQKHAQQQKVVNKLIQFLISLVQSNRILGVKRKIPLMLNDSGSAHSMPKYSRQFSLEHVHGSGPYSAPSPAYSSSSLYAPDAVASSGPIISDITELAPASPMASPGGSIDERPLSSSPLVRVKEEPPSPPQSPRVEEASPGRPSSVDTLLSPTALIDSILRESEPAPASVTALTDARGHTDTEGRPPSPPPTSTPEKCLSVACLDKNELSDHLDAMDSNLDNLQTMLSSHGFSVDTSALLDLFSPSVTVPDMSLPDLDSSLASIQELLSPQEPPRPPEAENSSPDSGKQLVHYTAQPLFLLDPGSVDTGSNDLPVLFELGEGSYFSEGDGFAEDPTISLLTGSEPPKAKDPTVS
Sequence of ETV5 (P41161 whole entry): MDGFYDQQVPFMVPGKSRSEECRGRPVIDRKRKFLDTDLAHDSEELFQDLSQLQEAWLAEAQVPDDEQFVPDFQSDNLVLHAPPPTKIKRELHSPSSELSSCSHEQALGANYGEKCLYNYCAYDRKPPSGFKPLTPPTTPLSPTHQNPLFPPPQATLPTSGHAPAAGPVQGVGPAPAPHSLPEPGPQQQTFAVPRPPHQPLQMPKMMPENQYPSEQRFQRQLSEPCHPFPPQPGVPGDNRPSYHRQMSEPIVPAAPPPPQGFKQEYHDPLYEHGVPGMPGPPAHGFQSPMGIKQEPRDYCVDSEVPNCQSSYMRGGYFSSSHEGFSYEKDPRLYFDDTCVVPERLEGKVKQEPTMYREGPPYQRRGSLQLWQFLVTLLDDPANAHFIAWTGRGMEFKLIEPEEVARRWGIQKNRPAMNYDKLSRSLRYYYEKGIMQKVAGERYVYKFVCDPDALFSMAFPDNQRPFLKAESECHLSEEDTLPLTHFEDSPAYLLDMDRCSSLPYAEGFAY
Sequence of ELF1 (P32519 whole entry): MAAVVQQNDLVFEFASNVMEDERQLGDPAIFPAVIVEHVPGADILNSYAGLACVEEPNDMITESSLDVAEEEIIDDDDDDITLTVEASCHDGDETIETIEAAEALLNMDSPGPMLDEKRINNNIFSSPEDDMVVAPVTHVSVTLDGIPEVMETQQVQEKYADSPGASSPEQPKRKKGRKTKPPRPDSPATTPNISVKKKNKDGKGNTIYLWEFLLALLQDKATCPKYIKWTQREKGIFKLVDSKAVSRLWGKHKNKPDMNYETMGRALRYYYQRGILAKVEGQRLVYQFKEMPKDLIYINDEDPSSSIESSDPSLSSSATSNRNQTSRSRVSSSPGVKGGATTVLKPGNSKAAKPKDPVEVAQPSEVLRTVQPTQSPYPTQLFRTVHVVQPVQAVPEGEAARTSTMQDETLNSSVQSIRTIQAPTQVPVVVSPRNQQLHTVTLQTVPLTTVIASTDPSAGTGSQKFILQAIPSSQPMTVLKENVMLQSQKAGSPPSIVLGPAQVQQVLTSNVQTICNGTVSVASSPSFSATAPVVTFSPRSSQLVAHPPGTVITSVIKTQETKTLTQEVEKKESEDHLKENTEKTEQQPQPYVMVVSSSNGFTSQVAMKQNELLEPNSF
Sequence of SPIB (Q01892 whole entry): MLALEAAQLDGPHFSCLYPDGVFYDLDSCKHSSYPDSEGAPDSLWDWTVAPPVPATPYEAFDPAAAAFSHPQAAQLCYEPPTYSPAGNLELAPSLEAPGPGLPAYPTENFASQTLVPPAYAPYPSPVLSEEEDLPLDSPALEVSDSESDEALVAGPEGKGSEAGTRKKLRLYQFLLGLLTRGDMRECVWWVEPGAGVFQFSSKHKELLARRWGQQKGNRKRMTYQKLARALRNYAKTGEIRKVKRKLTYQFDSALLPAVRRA
Sequence of ETV1 (P50549 whole entry): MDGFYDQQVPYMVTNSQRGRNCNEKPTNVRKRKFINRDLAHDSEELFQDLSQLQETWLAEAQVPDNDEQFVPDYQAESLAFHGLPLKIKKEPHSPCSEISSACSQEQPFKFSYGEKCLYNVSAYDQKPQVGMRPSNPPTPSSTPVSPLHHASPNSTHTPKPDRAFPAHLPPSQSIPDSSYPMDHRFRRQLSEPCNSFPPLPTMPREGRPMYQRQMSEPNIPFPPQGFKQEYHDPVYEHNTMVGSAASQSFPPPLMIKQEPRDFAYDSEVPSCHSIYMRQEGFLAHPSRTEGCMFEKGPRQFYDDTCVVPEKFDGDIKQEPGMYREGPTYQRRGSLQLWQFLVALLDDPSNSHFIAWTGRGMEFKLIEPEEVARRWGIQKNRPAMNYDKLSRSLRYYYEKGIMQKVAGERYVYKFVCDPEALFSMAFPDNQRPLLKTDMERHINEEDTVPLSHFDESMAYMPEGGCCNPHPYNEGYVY
Sequence of ELF4 (Q99607 whole entry): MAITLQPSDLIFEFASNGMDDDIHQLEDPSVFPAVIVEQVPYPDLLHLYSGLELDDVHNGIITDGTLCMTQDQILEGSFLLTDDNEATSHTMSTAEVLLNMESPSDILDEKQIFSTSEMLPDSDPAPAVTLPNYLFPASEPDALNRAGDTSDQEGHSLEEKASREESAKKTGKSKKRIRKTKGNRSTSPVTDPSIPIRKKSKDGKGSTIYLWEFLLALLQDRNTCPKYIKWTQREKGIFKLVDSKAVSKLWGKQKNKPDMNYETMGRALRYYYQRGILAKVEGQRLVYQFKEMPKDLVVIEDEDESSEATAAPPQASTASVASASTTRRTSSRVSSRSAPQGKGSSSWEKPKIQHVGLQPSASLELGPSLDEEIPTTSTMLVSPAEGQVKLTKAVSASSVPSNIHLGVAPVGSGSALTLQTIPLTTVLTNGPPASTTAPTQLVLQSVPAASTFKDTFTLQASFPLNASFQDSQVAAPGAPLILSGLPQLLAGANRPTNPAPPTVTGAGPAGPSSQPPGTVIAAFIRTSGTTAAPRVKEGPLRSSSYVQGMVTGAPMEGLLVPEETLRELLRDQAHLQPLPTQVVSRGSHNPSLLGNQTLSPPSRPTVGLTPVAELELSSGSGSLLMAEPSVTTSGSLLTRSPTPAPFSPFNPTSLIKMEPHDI

ACAAAT
binding signal (FLI1): 1.09 fold enrichment (6-mer frequency, TF over GST control) | binding signal (ELK1): 1.18 fold enrichment (6-mer frequency, TF over GST control) | binding signal (GABPA): 1.12 fold enrichment (6-mer frequency, TF over GST control) | binding signal (ERG): 1.15 fold enrichment (6-mer frequency, TF over GST control) | binding signal (ELF1): 1.15 fold enrichment (6-mer frequency, TF over GST control) | binding signal (EHF): 1.19 fold enrichment (6-mer frequency, TF over GST control) | binding signal (SPI1): 1.17 fold enrichment (6-mer frequency, TF over GST control) | binding signal (SPIB): 1.11 fold enrichment (6-mer frequency, TF over GST control) | binding signal (ELK3): 1.14 fold enrichment (6-mer frequency, TF over GST control) | binding signal (FEV): 1.16 fold enrichment (6-mer frequency, TF over GST control) | binding signal (ETV5): 1.16 fold enrichment (6-mer frequency, TF over GST control) | binding signal (HSF1): 1.17 fold enrichment (6-mer frequency, TF over GST control) | binding signal (SPIC): 1.12 fold enrichment (6-mer frequency, TF over GST control) | binding signal (ELF4): 1.18 fold enrichment (6-mer frequency, TF over GST control) | binding signal (ELK4): 1.04 fold enrichment (6-mer frequency, TF over GST control) | binding signal (ETV2): 1.16 fold enrichment (6-mer frequency, TF over GST control) | binding signal (ELF3): 1.22 fold enrichment (6-mer frequency, TF over GST control) | binding signal (CRX): 1.29 fold enrichment (6-mer frequency, TF over GST control) | binding signal (ETV1): 1.15 fold enrichment (6-mer frequency, TF over GST control)
